The supplement of paper PMC13380429
Unmarked numbers belong to inactive results.

System: Vero E6 infected with SARS-CoV-2
Assay: inhibition of SARS-CoV-2 cytopathic effect; higher = more antiviral protection, active = above 15
Conditions: 48 h

Structure (SMILES) | inhibition of SARS-CoV-2 cytopathic effect (1 nM) [%] | inhibition of SARS-CoV-2 cytopathic effect (8.33 nM) [%] | inhibition of SARS-CoV-2 cytopathic effect (100 nM) | inhibition of SARS-CoV-2 cytopathic effect (833.33 nM) | inhibition of SARS-CoV-2 cytopathic effect (10000 nM) [%]
Cc1cccc(/C=N/Nc2cc(N3CCOCC3)n3nc(-c4ccncc4)cc3n2)c1 | 1.37 | 4.2 | 27.3% (active) | 19% (active) | 13.2
COc1cc2c(cc1OCCCN1CCCC1)N=C(N)C21CCC1 | -1.51 | 0.76 | 0.57% | 1.84% | 1.55
CCCOc1ccc2[nH]c(NC(=O)OC)nc2c1 [oxibendazole] | -2.12 | -0.7 | -0.63% | -2.39% | -0.04
CCCCNc1nc(N)c2[nH]c(=O)n(Cc3ccc(OCCN(C)C)nc3)c2n1 | -1.79 | 0.48 | 2.36% | -0.4% | -0.44
Nc1nc(CC(=O)Nc2ccc(CCNC[C@H](O)c3ccccc3)cc2)cs1 [mirabegron] | -0.75 | -0.61 | 1.85% | -1.35% | -3.3
N=C(N)N/N=C/c1c(Cl)cccc1Cl [guanaben-acetate] | -2.82 | -0.46 | -3.74% | -2.55% | -1.82
Nc1nccc2c1ncn2C1C=C(CO)C(O)C1O (stereo not given) [3-deazaneplanocin-A] | 0.46 | 1.89 | 3.16% | 5.38% | -3.44
CC(C)(C)c1ccc2cc(C#N)c(C#N)cc2c1 | 0.02 | 1.71 | -1.56% | 0.05% | -3.93
Fc1ccccc1-c1nc2ccn(Cc3ccc(-c4ccc(C(F)(F)F)cc4C(F)(F)F)nn3)cc-2n1 [tegobuvir] | 0.53 | 2.58 | 3.4% | 1.35% | -1.75
CCCC(=O)OCOC(=O)C1=C(C)NC(C)=C(C(=O)OC)C1c1cccc(Cl)c1Cl (stereo not given) [cleviprex] | 3.04 | 3.86 | 2.92% | 0.61% | 4.07
CCCCCC(O)CCCC(=O)O (stereo not given) | -2.76 | -6.54 | -3.55% | -1.75% | -6.15
C[C@@H](N)c1ccc(C(=O)Nc2ccnc3[nH]ccc23)cc1 | 0.69 | -1.06 | 0.35% | -5.51% | -13.4
CN[C@@H]1[C@H](O[C@H]2[C@H](O[C@H]3[C@H](O)[C@@H](O)[C@H](NC(=N)N)[C@@H](O)[C@@H]3NC(=N)N)O[C@@H](C)[C@]2(O)CO)O[C@@H](CO)[C@H](O)[C@H]1O [dihydrostreptomycin] | 0.2 | -0.04 | -0.21% | 0.85% | -0.41
CC(=O)Oc1cccc(C(=O)O)c1OC(C)=O [dipyrocetyl] | -0.44 | -1.4 | 2.59% | -0.15% | 5.25
CC1=NN(c2ccccc2)C(=O)C1 [edaravone] | 1.36 | 0.66 | -0.76% | 0.1% | 3.57
CCOC(=O)c1c(O)nc2cccc3c2c1-c1ccccc1C3=O | 0.21 | 0.57 | 5.31% | 4.72% | 4.09
COCCOC(=O)C1=C(C)NC(C)=C(C(=O)OC/C=C/c2ccccc2)C1c1cccc([N+](=O)[O-])c1 (stereo not given) [cilnidipine] | -1.01 | -0.52 | 0.89% | 0.38% | 7.9
COC1CCN(c2cccc(-c3cc(NC(C)=O)nc(-n4nc(C)cc4C)n3)n2)CC1 | 0.48 | 2.72 | 2.53% | 1.74% | -0.2
CCCCCCCCCCCCCCOc1ccc(C(=O)O)o1 | -3.57 | 0.74 | 1.46% | -0.07% | 2.73
C[n+]1cccc(C(=O)[O-])c1 [trigonelline] | 5.14 | 3.85 | 1.81% | 1.44% | 0.82
C[C@H]1CN(C[C@H](Cc2ccccc2)C(=O)NCC(=O)O)CC[C@@]1(C)c1cccc(O)c1 [alvimopan] | 1.74 | 3.07 | 3.04% | -0.26% | 2.12
O=C(Nc1ccccc1C(=O)Nc1ccc(CCO)cc1)c1ccc([N+](=O)[O-])cc1 | -0.75 | 0.23 | -1.82% | -1.34% | -1.2

Structure (SMILES) | inhibition of SARS-CoV-2 cytopathic effect (1 nM) [%] | inhibition of SARS-CoV-2 cytopathic effect (8.33 nM) [%] | inhibition of SARS-CoV-2 cytopathic effect (100 nM) | inhibition of SARS-CoV-2 cytopathic effect (833.33 nM) | inhibition of SARS-CoV-2 cytopathic effect (10000 nM) [%]
CCC(=O)NS(=O)(=O)c1ccc(-c2c(-c3ccccc3)noc2C)cc1 [parecoxib] | -0.31 | 0.02 | 1.66% | 1.26% | -1.54
CC(C)C(N)=O [isobutyramide] | 4.35 | 1.02 | 2.22% | 2.44% | 0.68
COc1ccc2[nH]cc(C3=CCNCC3)c2c1 | 1.62 | -0.77 | 0.86% | -2.22% | -3.05
O=C(O)c1cnn(-c2nc3cc(OC(F)(F)F)c(Cl)cc3[nH]2)c1 | 0.36 | 1.44 | 1.23% | 1.43% | -0.28
CCOC(=O)c1ccc(OCCC2CCN(c3ccc(C)nn3)CC2)cc1 [pirodavir] | 2.32 | 1.72 | 0.34% | 1.49% | -2.18
CN(C)Cc1ccc(-c2nc3cccc4c3n2CCNC4=O)cc1 | 0.51 | 4.23 | 3.95% | 1.65% | 6.38
Cc1cccc(C)c1OCC(C)N (stereo not given) [mexiletine] | 4.03 | 3.45 | 2.85% | 7.08% | 5.03
N[C@H]1C[C@@H]1c1ccc(-c2cccc(O)c2)cc1 | 1.62 | -1.45 | -0.41% | -1.63% | -0.24
CCO/N=C(\C(=O)N[C@@H]1C(=O)N2C(C(=O)[O-])=C(Sc3nc(-c4cc[n+](C)cc4)cs3)CS[C@H]12)c1nsc(NP(=O)(O)O)n1 [ceftaroline-fosamil] | 3.38 | 2.02 | 4.54% | 4.34% | 3.55
Nc1ccccc1NC(=O)c1ccc(CNc2nccc(-c3cccnc3)n2)cc1 [mocetinostat] | 0.57 | -0.45 | -0.53% | 1.7% | -0.45
C[C@@H](Oc1ccc(Cl)cc1)c1ccnc2ncnn12 | -0.64 | 0.02 | -0.48% | -2.21% | -3.4
CCOc1cncc(/C=C/CCNC)c1 | 0.97 | -1.63 | -0.92% | 0.41% | 3.59
Cn1ncc(Cl)c1-c1cc(C(=O)N[C@H](CN)Cc2ccc(F)c(F)c2)oc1Cl [uprosertib] | -2.98 | -0.16 | -1.46% | 0.21% | -3.53
CN/C(=N\S(=O)(=O)c1ccc(Cl)cc1)N1C[C@H](c2ccccc2)C(c2ccc(Cl)cc2)=N1 (racemic) | -2.29 | -0.66 | -0.25% | 1.24% | -3.73
CC(C)(O)c1coc(S(=O)(=O)NC(=O)Nc2c3c(cc4c2CCC4)CCC3)c1 | -0.7 | -2.3 | -3.97% | 0.34% | -0.6
Cn1ccc2cc3c(cc21)CCN3C(=O)Nc1cccnc1 | 1.1 | 0.1 | 1.8% | 0.79% | 2.05
CCOCC(O)COc1ccc(NC(=O)CC[S+](C)C)cc1 (stereo not given) [suplatast] | 2.01 | -0.4 | -0.49% | 0.97% | 0.31
CC(C)(C)c1cc(NC(=O)Nc2ccc(-c3cn4c(n3)sc3cc(OCCN5CCOCC5)ccc34)cc2)no1 [quizartinib] | -1.91 | -0.28 | 0.83% | -4.72% | -4.89
O=C(NNc1ccccc1)c1ccncc1 [plurisin-1] | 0.37 | 1.32 | 1.76% | -2.79% | -6.02
O=C(O[C@@H]1Cc2c(O)cc(O)cc2O[C@@H]1c1ccc(O)c(O)c1)c1cc(O)c(O)c(O)c1 [epicatechin-gallate-(-)] | -1.08 | 3.11 | 5.77% | 3.37% | -0.51
CC(C)[C@H]1[C@@H]2CC[C@@H](C2)[C@@H]1N | 0.17 | 2.01 | 5.77% | 6.62% | 4.27
